LMP1 NFkB inh – inhibitors of Epstein-Barr LMP1-induced NF-kappaB reporter; LMP1-induced NF-kappaB luciferase reporter cells, luminescence; inhibition, % at 12.5 µM; hit rate 0.69% among 350,000; in the data active means inhibition above about 41%; inconclusive means no clear call, values can overlap the other calls
Shn3 3UTR inh – Schnurri-3 reporter inhibition in Clone20 osteoblasts; Clone20 osteoblast Shn3 3'UTR firefly luciferase, 24 h; inhibition, % at 12.5 µM; hit rate 0.52% among 360,000; AID 588674;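 active means mean inhibition of at least 75% with every replicate also reaching 75%; inconclusive means mean inhibition at least 75% but some replicate below; inactive means mean inhibition below 75%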
HIF-2a block – HIF-2a inhibition; inhibition, % at 18.8 µM; 786-0 RCC cells HIF-2a reporter, luciferase luminescence, overnight; AID 624352; hit rate 0.72% among 360,000;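 active means inhibition of the luminescence signal of 40% or more relative to plate controls, in a single-dose primary screen at 18.75 µM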
KKLEB tox – reduces viability of KKLEB cystic fibrosis airway cells | KKLEB CF airway cells viability, ATPlite luminescence, overnight; active compounds read low; cells stimulated with P. aeruginosa culture filtrate | activity change (cytotoxicity), % at 5 µM | hit rate 0.36% among 360,000 | AID 602141;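 active means corrected activity change at or below -50% at 5 µM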
Peg3 prom inh – reduces Peg3 promoter-driven luciferase expression in HeLa; HeLa PEG-Prom luciferase reporter, luminescence, overnight; hit rate 1.7% among 360,000; inhibition, % at 20 µM;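 active means inhibition of at least 50% at 20 µM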
CF NFkB block – cystic fibrosis NF-kB activation inhibition; KKLEB NF-kB-GFP reporter, PAF-induced, GFP fluorescence overnight; inhibition, % at 5 µM; hit rate 0.86% among 360,000;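 active means at least 50% inhibition at 5 µM, scaled per plate between neutral and stimulator controls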;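 further: PAF is a Pseudomonas aeruginosa culture filtrate used as stimulus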
Hits are given with their value; – = inactive; ? = inconclusive; · = not tested or not shown; ! = not confirmed by another sample. Compounds with a hit are over-represented: about 2.9% of the library has one in this group of screens.

SMILES	LMP1 NFkB inh	Shn3 3UTR inh	HIF-2a block	KKLEB tox	Peg3 prom inh	CF NFkB block
CCC(=NCc1cccnc1)c1c(O)n(Cc2ccccc2)c(=O)[nH]c1=O	–	–	–	–	–	–
CC12CCC3C(CC=C4CC(O)CCC43C)C1C/C(=C\c1ccccc1F)C2=O (stereo not drawn)	–	–	–	–	51	–
CN(C)c1ccc(CN2CC=C(c3ccc(F)cc3)CC2)cc1	–	–	–	–	–	–
COC(=O)C1=C(c2ccc(F)cc2OCc2ccccc2)C[C@@H]2CC[C@H]1N2C(=O)NC(C)C	49	–	–	–	–	–
Oc1ccc2c3c1O[C@H]1[C@@H](O)CC[C@@]4(O)[C@@H](C2)N(CC2CCC2)CC[C@]314	69!	–	–	–	–	–
COc1ccc(C(CC(=O)N2CCC3(CC2)OCCO3)NS(=O)(=O)c2ccc(F)cc2)cc1 (stereo not drawn)	–	–	–	–	–	–
COc1ccc(/C=C2/C(=O)N(Cc3ccco3)C(=O)N(C(C)C)C2=O)cc1	–	–	–	–	–	–
CCn1c(O)c(C=Nc2ccc(N3CCOCC3)c(Br)c2)c(=O)n(CC)c1=S	?	–	–	–	–	–
COc1ccc2[nH]c(C)c(CCNCc3cccnc3)c2c1	–	–	–	–	–	–
CC(=O)OC1C(=O)OCC23CCC4(C)OC4C2OC2CC(OC(=O)C=CC=CC(=O)OCCC1C)C3(C)C21CO1 (stereo not drawn)	81	94	72	-55	100	93
CC(=O)OC1C(O)C(C)OC(OC2C(OC(=O)C3CCC4C(C3)OC3(CC(OC(=O)/C=C/c5ccccc5)C(C)CO3)C43CO3)OC(C)C(O)C2OC(C)=O)C1O (stereo not drawn)	85	96	65	–	93	90
C[N+]1(CC2COC(c3ccco3)O2)CCCCC1 (stereo not drawn)	–	–	–	–	–	–
O=C1CN=C(c2ccc[nH]2)c2cc(Cl)ccc2N1	57	–	–	–	–	–
Cc1cc(C)n(-c2ccc(NN=C(C#N)C#N)cc2)n1	57	–	–	–	–	76
Cc1cccnc1NC1=NCC(C)S1 (stereo not drawn)	–	–	–	–	–	–
CC(C)N1C(=O)/C(=C/C=C/c2ccco2)C(=O)N(Cc2ccco2)C1=O	–	–	53	–	–	–
COc1c2c(cc3c1OCO3)CCN(C)C2	79	–	–	–	–	–
COc1cc(C=C2C(=O)NC(=O)NC2=O)ccc1OCc1ccc([N+](=O)[O-])cc1	–	–	–	–	–	–
COc1ccc(C(c2nnnn2-c2ccc(OC)cc2)N2CCC3(CC2)C(=O)NCN3c2ccccc2)cc1 (stereo not drawn)	·	–	–	–	–	–
CC[n+]1c(/C=C/C=C/c2ccc(N(C)C)cc2)sc2ccccc21	–	–	–	–	65	–
N/C(=N\[N+](=O)[O-])NCCCC(NC(=O)CNC(=O)c1ccccc1)C(=O)O (stereo not drawn)	–	–	–	–	–	–
Cc1nn(C)c(C)c1P(=S)(c1c(C)nn(C)c1C)N(C)C	–	–	–	–	–	–
COC(=O)C1C2CC[C@@H](CC1OC(=O)c1ccccc1)N2 (stereo partly drawn)	90	–	–	–	–	–
CCCCC1(CCCC)C(=O)NC(=Nc2cccc(C)c2)NC1=O	–	–	–	–	–	–
O=C(c1ccc(F)cc1)N1CCC2(CC1)OCCO2	–	–	–	–	–	–
SMILES	LMP1 NFkB inh	Shn3 3UTR inh	HIF-2a block	KKLEB tox	Peg3 prom inh	CF NFkB block
COC(=O)c1nc(-c2ccc3c(n2)C(=O)C(N)=C(OC)C3=O)c(N)c(-c2ccc(OC)c(OC)c2O)c1C	–	–	–	–	53	89
CN1CCN(c2nc(Cl)ncc2F)CC1	–	–	–	–	–	–
COc1ccc(CN2C(=O)NC(=O)/C(=C\c3ccco3)C2=O)cc1	–	–	42	–	–	–
Cc1cccc(N=Cc2c(O)n(C)c(=O)n(C)c2=O)c1	–	–	–	–	–	–
C=CCn1c(O)c(C(C)=Nc2cc(OC)ccc2OC)c(=O)[nH]c1=O	–	–	–	–	–	–
COC(=O)C1=C(c2cccc(Cl)c2)C[C@@H]2CC[C@H]1N2C(=O)NCC1CC1	–	–	–	–	–	–
COc1ccc(C(=O)N/N=C/C23CC[C@@H](O)CC2(O)CC[C@@H]2[C@@H]3CCC3(C)C(C4=CC(=O)OC4)CCC23O)cc1 (stereo partly drawn)	–	–	–	–	66	–
O=P(O)(O)COc1ccccc1O	–	–	–	–	–	–
CCOP(=O)(OCC)C(c1ccccc1)N(C)C=O (stereo not drawn)	–	–	–	–	–	–
COc1cc2c(cc1OC)-c1c(OC)c(OC)cc3c1C(C2)N(C)CC3 (stereo not drawn)	–	–	–	–	–	–
FC(F)(F)c1ccc(CNCCc2ccc3c(c2)OCO3)cc1	–	–	–	–	–	–
CC(O)C1C=CC=CC(=O)OC2CC3OC4C5OC5(C)CCC4(COC(=O)C4OC4(C)C(O)CO1)C2(C)C31CO1 (stereo not drawn)	84	92	66	–	97	83
COC1=C(C)C(=O)C2=C(C1=O)C(CO)N1C(C#N)C3CC4C(C1C2N1CCOC41)N3C (stereo not drawn)	86	–	–	–	95	88
CCOC(=O)C1C(OC(=O)c2ccccc2)CC2CCC1N2C (stereo not drawn)	73	–	–	–	–	–
CCOc1cccc(CNCCc2c(C)[nH]c3ccc(OC(F)(F)F)cc23)c1O	–	?	–	–	107	–
COC(=O)c1ccc(NC(=O)NC(=O)Oc2ccccc2)cc1	–	–	–	–	–	–
Cc1cccc(N=C2c3cc([N+](=O)[O-])ccc3-c3c2cc([N+](=O)[O-])cc3[N+](=O)[O-])c1	–	–	–	–	86	–
COC(=O)C1=C(c2ccc(OCc3ccccc3)cc2)C[C@@H]2CC[C@H]1N2C(=O)NC1CCN(Cc2ccccc2)CC1	–	–	–	–	86	–
C=CP(=O)(O)c1ccccc1	–	–	–	–	–	–
CC(=NCCN1CCCCC1)c1c(O)n(-c2ccc(Cl)cc2)c(=O)[nH]c1=O	–	–	–	–	–	–
COc1ccc(OC(=O)N(C)C[C@@H]2OCc3cnnn3CCCC(=O)N([C@@H](C)CO)C[C@@H]2C)cc1	–	–	–	–	–	–
Cc1[nH]c2ccc(OC(F)(F)F)cc2c1CCNCc1ccc(Cl)cc1	–	–	–	–	111	–
CC(=O)C1CCC2(O)C3CCC4=CC(=O)CCC4(C)C3CCC12C (stereo not drawn)	–	–	–	–	–	–
O=c1[nH]c(=O)n(-c2ccccc2)c(O)c1/C=C1/C(c2ccccc2)=Nc2ccccc21	–	–	–	–	–	60
CN(C)c1ccc(C(=O)N/N=C/C23CC[C@@H](O)CC2(O)CC[C@@H]2[C@@H]3CCC3(C)C(C4=CC(=O)OC4)CCC23O)cc1 (stereo partly drawn)	–	·	–	-52	105	–
CN1CCC23c4c5ccc(O)c4O[C@@H]2[C@H](O)C=CC3C1C5 (stereo partly drawn)	–	–	–	–	–	–
CC12CC[C@H]3[C@@H](CCC4(O)C[C@H](O)CCC34/C=N/NC(=O)c3ccccc3O)C1(O)CCC2C1=CC(=O)OC1 (stereo partly drawn)	–	–	–	–	81	–

Screening results: PubChem BioAssay, several laboratories
